The target of assay [1] is Aldehyde dehydrogenase, mitochondrial (Homo sapiens) (UniProt P05091). As to the kind of experiment: qHTS for Inhibitors of the Aldehyde Dehydrogenase Family (ALDH2) Primary screen (AID 2061308). Also: nearly all actives have a fitted effect of over 55% in size. Also: potency is read from the fitted curve at half-maximal effect.
The target in assay [2] is Retinaldehyde dehydrogenase 3 (Homo sapiens) (UniProt P47895). As to the kind of experiment: qHTS for Inhibitors of the Aldehyde Dehydrogenase Family (ALDH1A3) Primary screen (AID 2061315).

We go through 43 compounds from PubChem BioAssay (NCATS).

Inconclusive results are not listed. Entries that show only a call come without a potency. Activity calls are given as the source filed them. Calls follow the shape of the dose curve; as a rule, active = well fitted curve in the direction sought with a large enough effect; inconclusive = small, poorly fitted or top-dose-only effect, or another doubt; inactive = no such curve, though single readings can be large; an effect the other way counts as inactive or inconclusive.

For the compound `CC1(C)CC2CC(C)(CN2S(=O)(=O)c2ccc(C(=O)Nc3ccc(Cl)cc3)cc2)C1` (stereo unspecified), the Potency result in assay [1] and in assay [2] was “inactive” throughout.
With `C=C1[C@@H](C)[C@H]2[C@H](Cc3c[nH]c4ccccc34)NC(=O)[C@]23C(=O)/C=C/C(=O)[C@H](O)/C(C)=C\[C@@H](C)C/C=C/[C@H]3[C@@H]1O`, the Potency in assay [1] is 11.2 µM (active). In addition, in assay [2], the Potency result is “inactive”.
The corresponding values for `CCc1ccc2oc(=O)cc(CN3CCN(c4ccccc4F)CC3)c2c1` are “inactive” and “inactive”.
Take `N#Cc1cc(NC(=O)Nc2nnc(-c3ccncc3)s2)ccc1F`: the Potency entry in assay [1] and in assay [2] was “inactive” each time.
Turning to `CC(C)Nc1cccc(S(=O)(=O)N2CCCN(S(=O)(=O)c3ccc4c(c3)OCCO4)CC2)c1`, the Potency entry in assay [1] and in assay [2] was “inactive” each time.
As to `Cc1cc(NS(=O)(=O)c2ccc(NC(=O)Cc3ccc(C)c(C)c3)cc2)no1`, the Potency entry in assay [1] and in assay [2] was “inactive” each time.
`COc1ccc(CNc2ccc(S(=O)(=O)Nc3nccs3)cc2)c(O)c1`: the Potency entry in assay [1] and in assay [2] was “inactive” in each case.
As for `CCN(Cc1ccccc1)c1ccc(Br)cn1`, the Potency result in assay [1] and in assay [2] was “inactive” throughout.
Turning to `Cc1cc(NC(=O)Nc2nnc(C3CCCCC3)s2)ccc1Cl`, the Potency result in assay [1] and in assay [2] was “inactive” each time.
As for `Cc1cc2c(s1)c1cnn(Cc3cc(F)c(F)cc3F)c(=O)c1n2C`, the Potency result in assay [1] and in assay [2] was “inactive” throughout.
With `CC1CCC2C(C)(C)C(O)CCC2(C)C12Cc1c(O)cc3c(c1O2)C(N)=NC3` (stereo unspecified), the Potency entry in assay [1] and in assay [2] was “inactive” each time.
On to `COC(=O)c1ccc(O)c2ncccc12`, for which the Potency result in assay [1] and in assay [2] was “inactive” in each case.
`Cc1ccc(S(=O)(=O)Nc2cnccc2C(=O)Nc2ccc(S(=O)(=O)Nc3nccs3)cc2)cc1`: the Potency result in assay [1] and in assay [2] was “inactive” each time.
Take `Cc1ccc(NS(=O)(=O)c2cc3c(cc2Cl)NC(=O)C3)cc1C`: the Potency result in assay [1] and in assay [2] was “inactive” each time.
As to `Cc1ccc(Cl)cc1NS(=O)(=O)c1cc2c(cc1Cl)CCC(=O)N2`, the Potency result in assay [1] and in assay [2] was “inactive” throughout.
Turning to `CC(C)(C)OC(=O)N1CCN(c2ccc(NCc3nnc(-c4ccc(C#N)cc4)o3)cc2)CC1`, the Potency entry in assay [1] and in assay [2] was “inactive” throughout.
Consider `CN(C(=O)c1cn2c(-c3ccc(C(F)(F)F)cc3)cnc2cn1)c1ccc(C#N)cc1`, for which the Potency result in assay [1] and in assay [2] was “inactive” each time.
Take `O=S(=O)(c1ccc2c(c1)OCCO2)N1CCN(S(=O)(=O)c2ccccc2Cl)CC1`: the Potency result in assay [1] and in assay [2] was “inactive” in each case.
With `N#Cc1ccccc1CCc1nc2ncc(Br)cc2[nH]1`, the Potency result in assay [1] and in assay [2] was “inactive” in each case.
Take `O=C(O)c1ccc(-c2ccc3ncnc(N4CCOCC4)c3c2)o1`: the Potency entry in assay [1] and in assay [2] was “inactive” throughout.
As to `Cc1cncc(NC(=S)N2CCN(c3cccc(C(F)(F)F)c3)CC2)c1`, the Potency entry in assay [1] and in assay [2] was “inactive” each time.
Take `O=C(O)c1ccc2c(c1)C(=O)N([C@H](Cc1ccc3ccccc3c1)C(=O)O)C2=O`: the Potency result in assay [1] and in assay [2] was “inactive” throughout.
Take `Cc1cc(-c2nnc3n2CCCCC3)c(C)n1-c1ccc(C(F)(F)F)cc1`: the Potency result in assay [1] and in assay [2] was “inactive” in each case.
For `COc1ccc(C2=Nn3c(nnc3-c3ccc(OC)c(OC)c3)SC2)cc1`, the Potency result in assay [1] and in assay [2] was “inactive” each time.
On to `CCOC(=O)C1CCN(C(=O)C(C)(C)NC(=O)Nc2ccc3c(c2)CCC3)CC1`, for which the Potency result in assay [1] and in assay [2] was “inactive” each time.
Take `Cc1csc(CNc2ncnc3ccc(-c4ccccc4Cl)cc23)c1`: the Potency entry in assay [1] and in assay [2] was “inactive” each time.
For `Cc1ccc(S(=O)(=O)Nc2ccccc2C(=O)Nc2nc(-c3ccccc3)c(C)s2)cc1`, the Potency result in assay [1] and in assay [2] was “inactive” in each case.
As to `Cc1ccnc(NC(=S)N2CC3CN(c4ccc(Cl)cc4C(F)(F)F)CC3C2)c1` (stereo unspecified), the Potency result in assay [1] and in assay [2] was “inactive” in each case.
For `O=S(=O)(Nc1cccc2cccnc12)c1ccc(Br)cc1`, the Potency result in assay [1] and in assay [2] was “inactive” throughout.
In the case of `O=C(Nc1nc(-c2ccccc2)cs1)c1ccccc1-n1cnnn1`, the Potency result in assay [1] and in assay [2] was “inactive” in each case.
Take `COc1cccc(N2C(=O)c3ccccc3C2=O)n1`: the Potency entry in assay [1] and in assay [2] was “inactive” throughout.
Regarding `NCCCCNc1ncnc2ccc(-c3ccc4c(c3)OCO4)cc12`, the Potency entry in assay [1] and in assay [2] was “inactive” each time.
With `COC(=O)c1c(NC(=O)COC(=O)c2ccc(Cl)cc2[N+](=O)[O-])sc2c1CCCCC2`, the Potency result in assay [1] and in assay [2] was “inactive” in each case.
As for `Cc1ccc(NS(=O)(=O)c2cc3c(cc2N(C)C)NC(=O)CC3)cc1C`, the Potency entry in assay [1] and in assay [2] was “inactive” throughout.
Consider `FC(F)(F)c1ccccc1-c1nc(NCc2ccc(-c3ccncc3)cc2)c2ccccc2n1`, for which the Potency result in assay [1] and in assay [2] was “inactive” throughout.
As to `CC(=O)Nc1sc2c(c1-c1ccc(-c3nn[nH]n3)cc1)CCNC2`, the Potency entry in assay [1] and in assay [2] was “inactive” throughout.
`CN(CC(F)(F)F)c1nc(NCc2ccc(-c3cccnc3)cc2)c2ccccc2n1`: the Potency result in assay [1] and in assay [2] was “inactive” each time.
As for `COc1ccc(NC(=O)c2cnn3c(C)cc(C)nc23)cc1OC`, the Potency result in assay [1] and in assay [2] was “inactive” throughout.
As for `COc1cccc(O)c1CNc1ccc(S(=O)(=O)Nc2nccs2)cc1`, the Potency result in assay [1] and in assay [2] was “inactive” each time.
Consider `Cc1cccc(CNc2ncnc3ccc(-c4ccc5c(ccn5C)c4)cc23)c1`, for which the Potency result in assay [1] and in assay [2] was “inactive” throughout.
`COc1cc(NS(=O)(=O)c2ccc(C)cc2)ccc1C(=O)Nc1nc(-c2ccccc2)cs1`: the Potency result in assay [1] and in assay [2] was “inactive” each time.
For `O=C(Nc1ccc(S(=O)(=O)Nc2nccs2)cc1)C1CCC2(CC1)CC2`, the Potency entry in assay [1] and in assay [2] was “inactive” in each case.
In the case of `COc1ccc(C(F)(F)F)cc1NC(=O)C(OC(=O)CNC(=O)c1ccccc1)c1ccccc1` (stereo unspecified), the Potency entry in assay [1] and in assay [2] was “inactive” in each case.
